Screens as filed in PubChem.
Many of the other results were omitted from the sample, so hits are more common in it than they were.
Dicer processing – inhibitors of Dicer pre-microRNA processing, primary screen, biochemical, cat-ELCCA, chemiluminescence. Endoribonuclease Dicer (Homo sapiens), Q9UPY3. cat-ELCCA pre-miR-21 Dicer processing; active compounds read high. z-score at 25 µM. hit rate 6% among 47,000. AID 1347074, 2019; in the data active means z-score above about 3, passing the limit was not always enough;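 further: plate controls were vehicle for no effect and no enzyme for full effect; higher signal means more uncleaved substrate so more Dicer inhibition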
Target sequence (Q9UPY3 whole entry, looked up): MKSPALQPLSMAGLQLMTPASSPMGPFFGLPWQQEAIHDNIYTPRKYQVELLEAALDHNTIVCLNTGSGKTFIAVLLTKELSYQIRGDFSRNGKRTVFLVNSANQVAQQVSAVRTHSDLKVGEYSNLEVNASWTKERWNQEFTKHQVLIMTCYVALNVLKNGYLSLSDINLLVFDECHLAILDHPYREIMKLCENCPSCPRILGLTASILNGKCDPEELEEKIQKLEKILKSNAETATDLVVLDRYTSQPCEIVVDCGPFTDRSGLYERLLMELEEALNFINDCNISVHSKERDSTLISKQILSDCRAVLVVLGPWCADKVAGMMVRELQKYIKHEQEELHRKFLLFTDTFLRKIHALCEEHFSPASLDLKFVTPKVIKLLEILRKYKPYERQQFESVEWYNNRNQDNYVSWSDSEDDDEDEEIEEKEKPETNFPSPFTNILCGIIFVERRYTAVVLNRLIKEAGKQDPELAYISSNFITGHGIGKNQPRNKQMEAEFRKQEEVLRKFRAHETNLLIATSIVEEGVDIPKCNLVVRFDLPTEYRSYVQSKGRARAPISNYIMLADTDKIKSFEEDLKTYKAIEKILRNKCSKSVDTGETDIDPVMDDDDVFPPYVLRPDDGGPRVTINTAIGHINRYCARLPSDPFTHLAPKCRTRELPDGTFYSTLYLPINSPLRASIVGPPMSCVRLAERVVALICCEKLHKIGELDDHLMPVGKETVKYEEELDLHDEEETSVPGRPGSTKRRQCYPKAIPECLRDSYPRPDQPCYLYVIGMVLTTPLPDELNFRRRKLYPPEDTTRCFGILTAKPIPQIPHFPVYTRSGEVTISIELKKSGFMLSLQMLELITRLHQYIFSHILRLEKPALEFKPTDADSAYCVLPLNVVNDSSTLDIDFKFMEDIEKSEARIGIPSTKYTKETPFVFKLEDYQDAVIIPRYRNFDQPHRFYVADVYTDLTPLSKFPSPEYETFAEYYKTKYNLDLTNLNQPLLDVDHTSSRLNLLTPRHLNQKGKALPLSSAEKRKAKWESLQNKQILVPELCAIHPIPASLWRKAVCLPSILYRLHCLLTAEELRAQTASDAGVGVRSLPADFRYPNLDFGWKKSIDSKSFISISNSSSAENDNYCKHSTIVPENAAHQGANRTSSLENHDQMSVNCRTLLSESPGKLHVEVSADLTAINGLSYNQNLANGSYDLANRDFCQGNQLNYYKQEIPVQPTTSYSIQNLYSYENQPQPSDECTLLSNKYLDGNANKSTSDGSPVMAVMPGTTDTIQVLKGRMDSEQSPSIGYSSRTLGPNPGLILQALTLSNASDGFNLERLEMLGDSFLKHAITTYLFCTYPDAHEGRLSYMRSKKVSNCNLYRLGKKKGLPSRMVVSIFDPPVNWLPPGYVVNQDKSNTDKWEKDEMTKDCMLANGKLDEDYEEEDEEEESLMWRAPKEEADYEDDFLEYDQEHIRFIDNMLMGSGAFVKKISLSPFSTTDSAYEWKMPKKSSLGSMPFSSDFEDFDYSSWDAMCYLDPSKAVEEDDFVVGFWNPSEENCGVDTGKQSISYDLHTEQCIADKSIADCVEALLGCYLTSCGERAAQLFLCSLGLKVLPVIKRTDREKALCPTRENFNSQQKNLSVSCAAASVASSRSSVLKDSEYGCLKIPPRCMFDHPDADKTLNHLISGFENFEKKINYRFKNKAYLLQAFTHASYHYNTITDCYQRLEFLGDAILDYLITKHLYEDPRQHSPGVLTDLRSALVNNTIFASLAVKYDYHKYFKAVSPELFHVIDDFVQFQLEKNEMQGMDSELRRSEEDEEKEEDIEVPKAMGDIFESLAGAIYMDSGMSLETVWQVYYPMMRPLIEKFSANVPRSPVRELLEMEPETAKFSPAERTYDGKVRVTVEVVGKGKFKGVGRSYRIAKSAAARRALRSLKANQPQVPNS
Active calls of the source: *.

SMILES	Dicer processing
COCCNC(=O)c1cc2n(n1)C(C(F)(F)F)CC(c1ccco1)N2 (stereo not drawn)	-0.64
COc1ccc(C2Nc3c(C)cc(C)cc3-c3cc(C)nn32)cc1OC (stereo not drawn)	1
FC(F)(F)c1ccc(NCn2nnc3cc(Cl)ccc32)cc1	6.51
C[C@]12CC=CCC1CCC1C2CC[C@](C)(C(=O)O)C1/C=C1/Nc2ccccc2C1=O (stereo partly drawn)	3.89*
O=C(O)c1cc2cc(Cc3cccnc3)ccc2o1	3.63*
O=[N+]([O-])c1cc(Cl)ccc1S(=O)(=O)c1ccc(Cl)cc1	0.62
O=S(=O)(Nc1ccc(Br)c2cccnc12)c1ccccc1	4.71*
CSc1ccccc1NC(=O)C1CC(c2c(F)cccc2Cl)=NO1 (stereo not drawn)	-0.89
CC(C)(C)c1cc2nc(C(F)(F)F)cc(N/N=C/c3ccccc3)n2n1	0.12
Cc1ccn2c(C(=O)N/N=C/c3ccc(Cl)cc3)c(C)nc2c1	0.3
CCn1c(-c2cccs2)n[nH]c1=S	1.59
COc1cc(C2C(C#N)=C(N)Oc3cc(O)ccc32)ccc1OCc1ccccc1 (stereo not drawn)	1.75
COC(=O)Cc1nc(Nc2ccccc2)sc1C	-0.11
COc1oc(-c2ccc(F)cc2)nc1C(F)(F)F	4.68*
CC(CO)NC(=O)OCC1c2ccccc2-c2ccccc21 (stereo not drawn)	4.9
O=C(Nc1csc2ccccc12)NC1CC1	0.02
CC1CCCCN1C(=O)c1nn2c(c1Cl)NC(c1ccco1)CC2C(F)(F)F (stereo not drawn)	-3.47
CSc1cccc(NC(=S)Nc2c(C(C)C)cccc2C(C)C)c1	1.95
O=c1oc(-c2ccc(-c3ccccc3)cc2)nc2ccccc12	0.22
CCCCOc1ccc2c(=O)c(Oc3cc(C)cc(C)c3)coc2c1	-1.28
COC(=O)c1sc(=S)sc1C(=O)OC	3.8*
C=CCn1c(=O)c(C(=O)Nc2ccc(Br)cc2)c(O)c2ccccc21	1.74
CC(C)(C)NC(=O)C(=O)NCC1CCCO1 (stereo not drawn)	-0.7
CC(C)Nc1nc(NC(C)C)nc(N(C)C#N)n1	6.95*
ONC(=Nc1cccc(C(F)(F)F)c1)c1ccccc1	-0.29
SMILES	Dicer processing
O=C(Nc1nc2ccccc2n1CCN1CCOCC1)c1cccc([N+](=O)[O-])c1	0.22
COc1ccc(C2N=C(N3CCc4ccccc43)Nc3nc(C)cc(=O)n32)cc1 (stereo not drawn)	-0.67
Cc1cc(C)c2c(c1)NC(=O)C2(O)CC(=O)c1cccs1 (stereo not drawn)	3.44*
CCCC(=O)c1ccc(NC(C)=O)cc1O	0.35
O=C(Nc1ccc(O)cc1)c1cc2n(n1)C(C(F)(F)F)CC(c1ccco1)N2 (stereo not drawn)	1.16
FC(F)(F)c1cc(-c2ccccc2)nc2ncnn12	-0.01
CC(=O)NNC(=O)CSc1ncnc2sc3c(c12)CCCC3	-0.81
N#Cc1nc(COc2cccc(Cl)c2)oc1NCc1ccco1	1.23
CN1CCOC(c2ccccc2)c2ccccc2C1 (stereo not drawn)	0.53
CCOC(=O)n1c(=O)oc2cc(S(=O)(=O)Nc3ccc(C)cc3)ccc21	1.14
O=C(Nc1c(C(=O)c2ccc(Br)cc2)oc2ccccc12)c1ccco1	-1
COc1cccc(Nc2ncnc3ccccc23)c1	-0.49
CCN(Cc1cc(OC)c(OC)c(OC)c1)S(=O)(=O)c1cc(Cl)c(Cl)cc1Cl	0.68
C=CCc1c(C)nc(SC)nc1Nc1ccc(C)cc1	5.74*
Cc1ccc(Cc2c(C)[nH]c(=S)[nH]c2=O)cc1	-0.66
Cn1c(=O)c2c(nc(NCCO)n2Cc2cccc3ccccc23)n(C)c1=O	3.08*
Cc1ccc(OC(=O)c2ccc(Cl)cc2[N+](=O)[O-])c([N+](=O)[O-])c1	2.51
CC(=O)c1c(C)[nH]c(-c2ccccc2)nc1=S	-1.43
COc1ccccc1CNC(=S)NN	-0.61
COc1ccc(C2=NOC(CN3C(=O)c4ccccc4S3(=O)=O)C2)cc1 (stereo not drawn)	-1.56
Cn1cccc1CNCCc1ccc(S(N)(=O)=O)cc1	2.31
COc1ccccc1C1=NOC(Cn2c(NCc3ccccc3)nc3c2c(=O)n(C)c(=O)n3C)C1 (stereo not drawn)	-0.52
COC(=O)C1=C(C)NC2=C(C(=O)CC(C)(C)C2)C1c1ccc(OCc2ccccc2)c(OC)c1 (stereo not drawn)	-0.7
OC(CN1C2=NCCN2c2ccccc21)c1ccccc1 (stereo not drawn)	-0.32
COc1ccc(-c2ccc(-c3noc(-c4ccccc4)n3)c(OC)n2)cc1	-0.11
SMILES	Dicer processing
COc1nccc(C(F)(F)F)c1C(=O)NCc1c(C)cc(Cl)cc1Cl	-0.67
O=C(/C=C/Sc1ccc(C(F)(F)F)cn1)c1ccccc1	-1.66
CC(C)(C)NC(=S)N/N=C/c1ccc(O)cc1O	2.24
COc1ccccc1-c1coc2cc(OCC(=O)OCC(C)C)ccc2c1=O	0.02
O=c1c2cnn(-c3ccccc3)c2nnn1/N=C/c1ccc([N+](=O)[O-])cc1	3.28*
COc1ccc(CNc2nc3ccccc3n2C)cc1OC	1.77
CCOc1cc(C2c3c(oc4ccccc4c3=O)C(=O)N2c2nnc(C(C)C)s2)ccc1O (stereo not drawn)	-0.35
C#CCSc1nnc(-c2ccc(C(C)(C)C)cc2)n1C	0.82
O=c1c2cnn(-c3ccccc3)c2cnn1-c1ccccc1	0.39
CCOCCOC(=O)C1=C(C)NC2=C(C(=O)CC(c3cccs3)C2)C1c1cccc(O)c1 (stereo not drawn)	3.39*
Cc1cc(C)c2c(N)c(C(=O)NN)sc2n1	-1.33
CCOc1ccc(/C=C/c2nc(-c3cccc(C)c3)no2)cc1OCC	0.92
CCc1ccc(C(=O)CSc2nc3ccccc3c(=O)[nH]2)cc1	1.02
COc1ccc(O)c(C2=NN3C(C2)c2cc(Cl)ccc2OC3c2ccsc2)c1 (stereo not drawn)	1.15
O=C(c1nc2nc(-c3ccc(Cl)cc3)cc(C(F)(F)F)n2n1)N1CCOCC1	2.81
CCOC(=O)c1oc2nc3c(c(-c4cccnc4)c2c1N)CCc1ccccc1-3	-1.39
Cn1c(=O)c(C#N)c(-c2cccs2)n2cnnc12	0.33
CN(C)c1c(F)cc(C(N)=O)cc1F	3.39*
CCOC(=O)c1cc(-c2ccccc2)sc1NC(=O)c1ccccc1F	1.1
Cn1nc(C(F)(F)C(F)F)cc1-c1ccccc1O	5.32*
O=C(CSc1nnc2c(n1)[nH]c1ccccc12)c1ccccc1	-1.59
COc1cccc(OCCn2cc(C(=O)C3CC3)c3ccccc32)c1	-1.34
Cc1ccc(Nc2cc(-c3ccccc3)nc3ncnn23)cc1	3.18*
CN1C(=O)CC(NCc2ccc(S(N)(=O)=O)cc2)C1=O (stereo not drawn)	3.25*
Cc1ccc(S(=O)(=O)NCCc2ccc(S(N)(=O)=O)cc2)cc1	0.1
